This note sets out measurements from the supplement of paper PMC7724964.

The chains are these.
T1: NR1H3 204-447 Hormone_recep (domain begin residue: 204, domain end residue: 447), Q13133
T1 chain: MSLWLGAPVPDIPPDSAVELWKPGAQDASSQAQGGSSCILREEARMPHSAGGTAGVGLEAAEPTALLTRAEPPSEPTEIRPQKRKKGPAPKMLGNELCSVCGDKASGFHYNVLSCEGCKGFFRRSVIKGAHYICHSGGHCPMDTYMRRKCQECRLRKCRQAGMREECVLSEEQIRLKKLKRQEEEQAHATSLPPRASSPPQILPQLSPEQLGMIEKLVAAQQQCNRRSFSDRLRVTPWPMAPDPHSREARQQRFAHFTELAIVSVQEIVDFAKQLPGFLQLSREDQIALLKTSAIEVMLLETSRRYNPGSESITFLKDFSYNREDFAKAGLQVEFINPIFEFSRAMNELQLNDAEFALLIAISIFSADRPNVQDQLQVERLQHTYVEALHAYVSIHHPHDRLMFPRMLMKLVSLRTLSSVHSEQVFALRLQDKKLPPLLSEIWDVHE

T2: NR1D2 386-579 Hormone_recep (domain begin residue: 386, domain end residue: 579), Q14995
T2 chain: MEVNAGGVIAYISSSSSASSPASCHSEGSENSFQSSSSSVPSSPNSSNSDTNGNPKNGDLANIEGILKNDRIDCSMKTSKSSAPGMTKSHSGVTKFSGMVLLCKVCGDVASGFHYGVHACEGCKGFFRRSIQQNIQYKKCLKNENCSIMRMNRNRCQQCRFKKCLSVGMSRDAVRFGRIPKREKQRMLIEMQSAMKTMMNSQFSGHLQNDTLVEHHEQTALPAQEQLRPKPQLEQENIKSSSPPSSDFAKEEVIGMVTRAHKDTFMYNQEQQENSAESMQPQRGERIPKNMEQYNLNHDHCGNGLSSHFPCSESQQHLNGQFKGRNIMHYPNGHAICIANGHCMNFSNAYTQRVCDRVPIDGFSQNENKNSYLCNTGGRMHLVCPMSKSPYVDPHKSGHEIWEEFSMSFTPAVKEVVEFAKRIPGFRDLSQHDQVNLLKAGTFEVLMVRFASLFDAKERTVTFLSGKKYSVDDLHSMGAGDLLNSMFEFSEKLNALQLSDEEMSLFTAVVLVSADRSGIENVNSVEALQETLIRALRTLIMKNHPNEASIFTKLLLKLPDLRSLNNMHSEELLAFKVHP

T3: MDM4 26-106 SWIB (domain begin residue: 26, domain end residue: 106), O15151
T3 chain: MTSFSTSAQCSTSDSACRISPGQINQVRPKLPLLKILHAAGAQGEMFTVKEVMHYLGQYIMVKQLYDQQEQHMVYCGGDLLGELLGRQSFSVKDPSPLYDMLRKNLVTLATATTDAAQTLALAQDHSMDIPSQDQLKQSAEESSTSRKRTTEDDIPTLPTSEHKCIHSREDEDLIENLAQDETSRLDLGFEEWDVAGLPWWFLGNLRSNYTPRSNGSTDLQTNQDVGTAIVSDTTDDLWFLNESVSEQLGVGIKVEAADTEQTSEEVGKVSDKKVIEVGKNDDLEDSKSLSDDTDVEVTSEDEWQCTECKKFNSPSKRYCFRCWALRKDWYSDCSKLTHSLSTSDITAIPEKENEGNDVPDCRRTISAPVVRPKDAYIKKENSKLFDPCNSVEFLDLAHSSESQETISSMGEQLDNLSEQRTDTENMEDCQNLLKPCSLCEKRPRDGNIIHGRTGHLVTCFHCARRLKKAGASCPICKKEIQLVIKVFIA

T4: NR1H2 203-460 Hormone_recep (domain begin residue: 203, domain end residue: 460), P55055
T4 chain: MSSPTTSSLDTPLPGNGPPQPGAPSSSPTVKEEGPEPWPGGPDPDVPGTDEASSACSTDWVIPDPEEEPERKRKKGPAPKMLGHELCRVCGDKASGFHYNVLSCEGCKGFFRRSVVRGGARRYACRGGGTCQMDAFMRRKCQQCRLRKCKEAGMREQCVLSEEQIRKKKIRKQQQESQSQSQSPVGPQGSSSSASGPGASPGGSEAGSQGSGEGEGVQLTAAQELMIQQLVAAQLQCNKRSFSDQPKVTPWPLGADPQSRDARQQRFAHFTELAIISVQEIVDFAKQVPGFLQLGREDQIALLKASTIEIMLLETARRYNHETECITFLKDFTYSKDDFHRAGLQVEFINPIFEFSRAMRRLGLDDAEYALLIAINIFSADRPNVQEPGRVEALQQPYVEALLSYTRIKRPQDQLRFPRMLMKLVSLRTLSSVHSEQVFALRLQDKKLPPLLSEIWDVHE

T5: NFKBIA 70-282 EF-hand_6 (domain begin residue: 70, domain end residue: 282), P25963
T5 chain: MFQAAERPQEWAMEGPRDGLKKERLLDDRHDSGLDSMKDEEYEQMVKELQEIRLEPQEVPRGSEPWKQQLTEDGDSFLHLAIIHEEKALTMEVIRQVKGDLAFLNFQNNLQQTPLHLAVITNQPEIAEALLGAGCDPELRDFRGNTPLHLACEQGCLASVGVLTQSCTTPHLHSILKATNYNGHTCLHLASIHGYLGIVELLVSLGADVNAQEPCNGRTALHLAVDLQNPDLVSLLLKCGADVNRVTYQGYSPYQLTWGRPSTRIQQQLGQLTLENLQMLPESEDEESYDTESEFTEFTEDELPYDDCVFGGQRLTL

B1: unnamed (peptide)
chain: DYMAIWDHIPLKDAGF
B2: unnamed (peptide)
chain: VWPDIYPELQFLHMMY
B3: unnamed (peptide)
chain: PHGITDVWAQWFVEML
B4: unnamed (peptide)
chain: DFMDFWEDATMGLVGT
B5: unnamed (peptide)
chain: FTAQDVLSHMSLWEFT
B6: unnamed (peptide)
chain: KMELSFWEFWQVLQHE
B7: unnamed (peptide)
chain: DSNIWLTRGPVHNTQQ
B8: unnamed (peptide)
chain: DHWWVWGWEAEEYIMP
B9: unnamed (peptide)
chain: DREQSGWFILRAPVYQ
B10: unnamed (peptide)
chain: GWFHIAPPPKQAEYTE
B11: unnamed (peptide)
chain: GEDPPPYSPLTSPDSG
B12: unnamed (peptide)
chain: DFAWWWSQMLEAEVNF
B13: unnamed (peptide)
chain: MPYAQMQFMDYWQELA
B14: unnamed (peptide)
chain: WFGMEPEEQSMEWQKW

MAD2L1 2-205 HORMA (domain begin residue: 2, domain end residue: 205), Q13257, sequence (Q13257 whole entry): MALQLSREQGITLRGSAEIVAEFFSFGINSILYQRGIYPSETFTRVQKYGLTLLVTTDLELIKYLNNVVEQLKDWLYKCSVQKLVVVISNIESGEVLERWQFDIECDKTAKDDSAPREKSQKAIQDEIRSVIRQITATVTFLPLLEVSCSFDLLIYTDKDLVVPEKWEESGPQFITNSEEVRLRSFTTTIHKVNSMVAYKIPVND

For one assay, the target named is MSH6 89-203 PWWP (domain begin residue: 89, domain end residue: 203), P52701. Briefly: phage ELISA signal ratio (GST-PRM binding over GST background); higher = stronger binding of peptide-phage to the PRM. In short, it runs like this: (§1)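 Human peptide recognition domains were expressed in 96-well plates as fusions to the C-terminus of glutathione S-transferase (GST) and selected against an M13 phage library displaying randomized hexadecapeptides, cysteine-free and glycine-flanked, on the gene-8 major coat protein. Five selection rounds were run, and approximately 48 individual clones from rounds 4 and 5 were tested by phage ELISA. Each value is the ELISA signal on the GST-domain fusion divided by the signal on GST alone. Positive clones were sequenced.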
MSH6 89-203 PWWP (domain begin residue: 89, domain end residue: 203), P52701, sequence (P52701 whole entry, the tested form may be a part): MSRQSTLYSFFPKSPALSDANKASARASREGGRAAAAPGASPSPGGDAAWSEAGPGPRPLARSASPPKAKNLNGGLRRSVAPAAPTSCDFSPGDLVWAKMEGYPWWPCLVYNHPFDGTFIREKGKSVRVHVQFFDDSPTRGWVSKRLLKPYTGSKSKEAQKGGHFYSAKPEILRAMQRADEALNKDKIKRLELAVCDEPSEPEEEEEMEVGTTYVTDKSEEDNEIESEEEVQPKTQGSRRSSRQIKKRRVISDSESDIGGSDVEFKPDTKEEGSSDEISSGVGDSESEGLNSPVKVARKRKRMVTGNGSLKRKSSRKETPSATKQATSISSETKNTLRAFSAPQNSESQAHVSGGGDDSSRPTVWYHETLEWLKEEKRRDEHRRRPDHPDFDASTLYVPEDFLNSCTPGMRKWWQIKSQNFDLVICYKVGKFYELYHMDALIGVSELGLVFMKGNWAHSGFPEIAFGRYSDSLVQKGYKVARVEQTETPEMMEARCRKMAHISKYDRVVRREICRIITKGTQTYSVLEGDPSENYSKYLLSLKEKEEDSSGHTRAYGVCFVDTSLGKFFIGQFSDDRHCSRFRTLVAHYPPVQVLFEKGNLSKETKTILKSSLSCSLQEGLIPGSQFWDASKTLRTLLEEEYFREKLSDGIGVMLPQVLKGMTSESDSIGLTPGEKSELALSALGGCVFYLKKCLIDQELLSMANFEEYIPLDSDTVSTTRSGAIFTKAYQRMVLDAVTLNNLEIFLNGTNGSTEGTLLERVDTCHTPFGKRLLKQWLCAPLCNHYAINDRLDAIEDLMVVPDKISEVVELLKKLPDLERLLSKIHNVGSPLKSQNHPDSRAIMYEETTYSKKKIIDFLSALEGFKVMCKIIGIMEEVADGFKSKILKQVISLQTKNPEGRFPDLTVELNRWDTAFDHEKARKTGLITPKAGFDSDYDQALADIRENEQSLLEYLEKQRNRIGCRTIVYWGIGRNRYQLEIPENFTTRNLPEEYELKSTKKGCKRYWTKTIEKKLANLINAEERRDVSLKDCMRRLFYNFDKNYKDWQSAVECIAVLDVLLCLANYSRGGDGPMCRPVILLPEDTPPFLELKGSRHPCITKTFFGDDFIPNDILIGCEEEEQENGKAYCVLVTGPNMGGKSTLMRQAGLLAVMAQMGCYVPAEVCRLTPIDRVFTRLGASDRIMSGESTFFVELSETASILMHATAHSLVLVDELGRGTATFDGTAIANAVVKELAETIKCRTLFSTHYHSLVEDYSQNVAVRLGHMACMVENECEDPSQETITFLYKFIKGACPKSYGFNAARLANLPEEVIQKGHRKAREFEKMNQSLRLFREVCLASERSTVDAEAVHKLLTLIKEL
Consider B1, for which the “phage ELISA signal ratio” value came to 6.88.

In another assay the target is T1, NR1H3 204-447 Hormone_recep (domain …. The description is as above. In short, it runs like this: as §1
In the case of B2, the “phage ELISA signal ratio” value came to 5.69.

The next assay concerns the target T2, NR1D2 386-579 Hormone_recep (domain …. The description is as above. The procedure, abridged:
as §1
B3: the “phage ELISA signal ratio” value was found to be 5.27.

The target of the next assay is T3, MDM4 26-106 SWIB (domain begin residue: …. The description is as above. In short, it runs like this: as §1
For the molecule B4, the “phage ELISA signal ratio” value is 21.7.

As to B5, the “phage ELISA signal ratio” value came out at 21.7.

B6: the “phage ELISA signal ratio” value came to 18.

Turning to B12, the “phage ELISA signal ratio” value amounted to 12.3.

For B13, the “phage ELISA signal ratio” value was 21.3.

A further assay concerns the target MAD2L1 2-205 HORMA (domain begin residue: 2, domain end residue: 205), Q13257. Described as above. The procedure, abridged: as §1
On to B7, for which the “phage ELISA signal ratio” value was 14.1.

On to B9, for which the “phage ELISA signal ratio” value is 18.9.

B10: the “phage ELISA signal ratio” value is 12.8.

Another assay has as its target T4, NR1H2 203-460 Hormone_recep (domain …. The assay is described as above. In short, it runs like this: as §1
As for B8, the “phage ELISA signal ratio” value turned out to be 13.9.

For the next assay, the target named is T5, NFKBIA 70-282 EF-hand_6 (domain begin …. The description is as above. The procedure, abridged: as §1
In the case of B11, the “phage ELISA signal ratio” value amounted to 4.18.

For B14, the “phage ELISA signal ratio” value was 6.64.
